Bioassay records (PubChem)
HT1080 IDH1KD tx = toxicity to HT-1080 IDH1 knockdown cells (counter line). 360,000 tested, 2% active. AID 686971. Potency, µM (highest dose often 46.1 µM), without a hit: at the top dose activity, negative = toxicity, actives largely listed as cytotoxic. HT-1080 IDH1 knockdown viability, ATP luminescence, 48 h;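 further: 0% = DMSO wells and -100% = cell-free medium wells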
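Assay cells: HT-1080 with IDH1 knockdown, 750 per well, RPMI/5% FBS. Exposure: 48 h at 37 °C following 2 h pre-incubation. Read: CellTiter-Glo luminescence; fitted concentration-response, curve class assigned.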
HT1080-NT tox = kills 2HG-producing HT-1080-NT fibrosarcoma cells | HT-1080-NT fibrosarcoma viability, CellTiter-Glo ATP luminescence, 48 h | Potency, µM (series often up to 46.1 µM), for the others: top-dose activity, negative = less viability, hits mostly cytotoxic | 360,000 tested, 1.6% active | AID 686970;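 further: NT is the 2HG producing partner of a matched IDH1 knockdown line; 0% = DMSO-treated cells and -100% = media-only wells without cells; nearly all actives have a fitted effect of over 55% in size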
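A 48-hour cytotoxicity screen used HT-1080-NT cells plated 2 hours before compound delivery. ATP-based CellTiter-Glo luminescence measured viability, normalized to DMSO and no-cell controls.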
TDP1 cell CPT = DT40-hTDP1 cell growth loss with CPT; chicken DT40 Tdp1-/-;hTDP1 cells + 20 nM CPT, ATP luminescence, 48 h; Potency, µM (highest dose often 46.2 µM), without a hit: at the top dose activity change, negative = growth inhibition, actives largely listed as inhibitors; 420,000 tested, 12% active; further: on the % scale 0 is the no-effect control and ±100 the full control effect; nearly all actives have a fitted effect of over 55% in size
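Cell growth measured by CellTiter-Glo luminescence after a minimum 48 h, 37 C compound exposure with 20 nM CPT in Tdp1-knockout DT40 cells stably expressing hTDP1, seeded 400/well; qHTS titration format.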
HepG2 viability = HepG2 cytotoxicity, counter-screen for TGF-b inhibitors; Potency, µM (highest dose often 46.1 µM), for the others: at the highest dose activity change, negative = cytotoxicity, usual class: cytotoxic; HepG2 CAGA-GFP viability, ATP luminescence, 18 h; 410,000 tested, 0.76% active
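HepG2 CAGA-GFP cells (1000/well, DMEM with 1% FBS) received compound, then TGF-beta at 500 pg/mL final, and were incubated 18 hours at 37 degrees C. Viability was read by CellTiter-Glo luminescence. Media-only wells were set as complete cell-killing and DMSO as no toxicity.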
TGFb inhibitor = inhibitors of TGF-b signaling. AID 588855. Potency, µM (series often up to 46.1 µM), without a hit: at the highest dose activity, negative = inhibition, hits mostly inhibitors. 410,000 tested, 1.2% active. HepG2 CAGA-GFP TGF-b/SMAD3 reporter, GFP fluorescence, 18 h; TGF-beta stimulated, 500 pg/mL final; further: on the % scale 0 is the no-effect control and ±100 the full control effect; nearly all actives have a fitted effect of over 65% in size
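Cell-based qHTS in HEPG2 carrying a CAGA-GFP Smad reporter; compounds added before 500 pg/mL final TGF-beta, 18 h incubation at 37 degrees C, GFP fluorescence quantified per cell by imaging cytometry.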
DT40 TDP1 no CPT = qHTS for Inhibitors of human tyrosyl-DNA phosphodiesterase 1 (TDP1): qHTS in cells in absence of CPT. DT40 Tdp1-/- hTDP1 cells, no CPT, ATP luminescence, 48 h. Potency, µM (highest dose often 46.2 µM), without a hit: at the top dose activity change, negative = growth inhibition, most hits filed as inhibitors. 420,000 tested, 15% active. AID 686978, 2013; further: on the % scale 0 is the no-effect control and ±100 the full control effect; nearly all actives have a fitted effect of over 55% in size
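Chicken DT40 Tdp1-/- cells stably complemented with human TDP1 were seeded at 400 cells/well with DMSO in place of 20 nM camptothecin. After compound pinning, cells grew at least 48 hr at 37 °C; viability read by CellTiter-Glo luminescence.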
Active calls of the source: *; u = inconclusive; x = not tested or not shown; ! = not active in a repeat; [ ] = remark or other dose. Sampled rows, rich in hits. Any-hit rate of the full collection: about 17%. The call rests on the fitted dose curve; in most records, active means well fitted curve in the direction sought with a large enough effect; inconclusive means small, poorly fitted or top-dose-only effect, or another doubt; inactive means no such curve, though single readings can be large; an effect the other way counts as inactive or inconclusive. Potency means the concentration at half of the fitted maximal effect.

SMILES	HT1080 IDH1KD tx	HT1080-NT tox	TDP1 cell CPT	HepG2 viability	TGFb inhibitor	DT40 TDP1 no CPT
CC(C)Oc1cccc(C(=O)Nc2ccc3oc(-c4ccccc4)nc3c2)c1	x	x	u	-23.6%	u	20.6µM*
CC1CCN(S(=O)(=O)c2ccc3[nH]ccc3c2)CC1	x	x	u	-1.3%	6.3%	-24.7%
COc1ccc(C(=O)Nc2nc3ccccc3c(=O)[nH]2)cc1	0.5%	6.5%	-22.9%	-25.5%	-7.7%	-29.9%
CC(C)OC(=O)c1cccc(NC(=O)Cn2nnc3sc4c(c3c2=O)CCCC4)c1	x	x	u	-17.1%	-12.2%	u
O=C(CSc1nccn(-c2ccc3c(c2)OCCO3)c1=O)Nc1ccccc1	-5.0%	2.1%	u	-5.9%	-27.7%	u
CCc1ccc(N=C2NC(=O)/C(=C/c3cc(OC)c(O)c(OC)c3)S2)cc1	-11.1%	-3.2%	u	-78.4%	u	25.9µM*
CC(C)(C)C1CCC2(CC1)C(C#N)=C(SCC(=O)Nc1ccccc1)NC(=O)C2C#N (configuration not stated)	u	14.6µM*	16.4µM*	10µM*	7.08µM*	u
COc1ccc(NC(=O)Cn2nnc(-c3ccccc3NS(=O)(=O)c3ccc(OC)cc3)n2)cc1	u	-20.5%	u	9.8%	0.0%	u
CC[N+]1(C)C2CCC1CC(OC(=O)[C@H]1CCC(C(=O)OC3CC4CCC(C3)[N+]4(C)CC)(c3ccccc3)c3ccccc31)C2 (some centres not stated)	x	x	-6.9%	x	x	-14.4%
Cc1cccc(N2CCN(C(=O)c3cccc(S(=O)(=O)N4CCOCC4)c3)CC2)c1C	-11.5%	-1.6%	u	-3.7%	0.0%	u
O=C(Nc1ccc(Cl)cc1Cl)c1cc(S(=O)(=O)N2CCC3(CC2)OCCO3)ccc1F	x	x	16.4µM*	4.6%	9.1%	16.4µM*
COc1ccccc1NC(=S)N(CCCN1CCOCC1)Cc1cccs1	0.0%	0.8%	-10.5%	0.4%	-16.1%	u
COC(=O)c1c(NC(=O)c2ccc(S(=O)(=O)N3CCCCC3C)cc2)sc2c1CCN(C(C)C)C2 (configuration not stated)	x	x	u	-33.1%	99.1%	u
CN(C)CCN(C(=O)CN1C(=O)c2ccccc2C1=O)c1nc2cc3c(cc2s1)OCO3	-5.7%	-3.0%	-20.5%	-2.3%	-10.9%	u
Cn1c(O)c(N=NC(N)=S)c2ccccc21	x	x	6.68µM*	x	x	5.31µM*
C[C@@H](NC(=O)/C(C#N)=C/c1ccc(O)c(O)c1)c1ccccc1	u	u	23.7µM*	-40.9%	-9.1%	12.6µM*!
CC1Cc2ccccc2N1C(=O)CSc1nnc2c(n1)[nH]c1ccc(F)cc12 (configuration not stated)	0.0%	-2.6%	u	1.7%	-6.4%	20.6µM*
Nc1ccn([C@@H]2O[C@H](CNCc3cnc(N4CCOCC4)s3)[C@@H](O)[C@H]2O)c(=O)n1	6.3%	10.2%	0.5%	0.0%	14.1%	u
O=C(Cc1ccc(S(=O)(=O)N2CCCCC2)s1)Nc1ccc(F)c(F)c1	-11.9%	-5.3%	16.4µM*	-44.3%	u	23.1µM*
COC(=O)c1sc2nc(C)nc(SCC(=O)C(C)(C)C)c2c1C	1.7%	-0.8%	-27.0%	-7.6%	-9.1%	u
CCOc1cc(CNc2ncnc3nc[nH]c23)ccc1OC	-0.4%	12.6%	u	-21.9%	-16.4%	25.9µM*
Cc1nc(-c2ccccc2)nc2[nH]c(=O)n(-c3ccccc3)c(=O)c12	-10.0%	4.2%	u	-18.3%	-5.8%	u
COc1ccc(NN=Nc2nc3c([nH]2)c(=O)n(C)c(=O)n3C)cc1	-11.4%	-11.7%	20.6µM*	-6.3%	-1.5%	u
CCCCn1c2ccc(F)cc2c2nnc(NN)nc21	-17.5%	-0.7%	18.4µM*	-19.0%	-16.0%	u
CCS(=O)(=O)N1Cc2ccccc2CC1C(=O)Nc1nc2c(C)cccc2s1 (configuration not stated)	-26.7%	-11.5%	-25.0%	-11.9%	0.0%	25.9µM*
SMILES	HT1080 IDH1KD tx	HT1080-NT tox	TDP1 cell CPT	HepG2 viability	TGFb inhibitor	DT40 TDP1 no CPT
COc1ccccc1NCC(O)Cn1c2ccccc2c2ccccc21 (configuration not stated)	u	-29.5%	u	-114.9%	12.6µM*	u
Cc1cc(NC(=O)CS(=O)(=O)c2ccc(Cl)cc2)no1	9.6%	13.9%	11.5%	5.6%	6.4%	-9.6%
CCC(C(=O)NCc1ccccn1)n1c2ccccc2c2nc(=O)cc(C)n21 (configuration not stated)	2.7%	3.2%	u	-24.8%	8.7%	2.2%
CCOC(=O)c1ccc(NC(=O)c2nn(C)c3c2COc2ccccc2-3)cc1	x	x	u	4.1%	-12.1%	-4.5%
COc1ccc2c(c1)CC(N1CCN(C)CC1)c1cc(OC)ccc1S2 (configuration not stated)	20.6µM*	u	u	15.8µM*	u	u
COC(=O)C1(Cc2cc(-c3ccc([N+](=O)[O-])cc3)no2)CCN(C(=O)OC(C)(C)C)CC1	4.4%	4.2%	u	-6.0%	u	20.6µM*
Fc1ccc(-c2n[nH]c(=S)n2Cc2ccccc2)cc1	8.1%	11.9%	13.3%	-10.3%	-0.2%	-3.4%
Cc1ccc(C2CC(=O)NC(SCC(N)=O)=C2C#N)s1 (configuration not stated)	8.5%	1.5%	-15.2%	47.5%	38.9%	0.1%
COc1cc2c(=O)c(C(=O)c3ccc(C)c(C)c3)cn(Cc3ccccc3F)c2cc1OC	x	x	18.4µM*	3.6%	u	16.4µM*
Cc1cnc(SCC2CCCO2)nc1C1CCCN(C(=O)c2ccc(S(N)(=O)=O)cc2)C1 (configuration not stated)	x	x	5.5%	x	x	u
O=[N+]([O-])c1ccc(Sc2nnnn2-c2ccccc2)c(Cl)c1	10µM*	8.91µM*	u	-94.7%	-25.2%	20.6µM*
CSCCC(NC(=O)c1ccccc1Br)C(=O)NCC(c1ccco1)N1CCCCC1 (configuration not stated)	7.6%	2.1%	-8.5%	-7.6%	1.8%	3.7%
Cc1cnc(CNc2ccnc(-c3ccc(N(C)C)cc3)n2)cn1	x	x	-9.8%	x	x	-14.6%
CCN(CC)c1ccc2nc3ccccc3[n+](CC)c2c1	23.1µM*	25.9µM*	5.17µM*	-62.0%	u	1.84µM*
COc1ccc(-n2cc(-c3ccccc3)c3c(NCCc4ccc(OC)c(OC)c4)ncnc32)cc1	x	x	23.1µM*	-31.3%	-29.7%	20.6µM*
COC(=O)c1cccc(C(=O)N2CCc3c(cnc(C)c3CNC(=O)c3ccsc3)C2)c1	x	x	-13.8%[9.04 µM]	x	x	1.4%
COc1ccc(C(=O)Nc2nc(-c3ccccn3)cs2)cc1S(=O)(=O)N1CCOCC1	u	-22.3%	13µM*	-45.0%	-24.7%	5.17µM*
